Test results as given in PubChem BioAssay (NCATS).
Values without a mark were called inactive. Records with an inconclusive call do not appear. Where a call stands in place of a potency, no number is given. The source made the active and inactive calls. Unless noted, the call rests on the fitted dose curve; in most records, active means well fitted curve in the direction sought with a large enough effect; inconclusive means small, poorly fitted or top-dose-only effect, or another doubt; inactive means no such curve, though single readings can be large; an effect the other way counts as inactive or inconclusive.

Key:
[1] = biological target: T1, Hexokinase-4 (Homo sapiens) + Glucokinase regulatory protein (Homo sapiens) (UniProt P35557+Q14397); assay: qHTS assay for inhibitors of recombinant human GCK-GKRP interaction: Diaphorase-coupled assay (AID 743205)
Method in brief: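 Compounds pre-incubated 20 min with substrate, then 10 nM GST-GCK with 10 nM FLAG-GKRP added. GCK activity coupled via G6PDH and diaphorase to resorufin (5 mM glucose, 0.4 mM ATP, 0.15 mM NADP+, pH 7.6), read kinetically over 30 minutes at Ex 525/Em 590 nm.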

[2] = biological target: T1, Hexokinase-4 (Homo sapiens) + Glucokinase regulatory protein (Homo sapiens); assay: qHTS assay for inhibitors of recombinant human GCK-GKRP interaction: ADP-Glo assay (AID 743206)
Method in brief: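 Pin-transferred compounds meet a 15 nM GST-GCK/15 nM FLAG-GKRP/2 uM S6P mix (dispense concentrations). ATP is then added to 0.4 mM final with 5 mM glucose, and the reaction runs 60 min at room temperature. ADP is quantified luminescently.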

[3] = biological target: T1, Hexokinase-4 (Homo sapiens) + Glucokinase regulatory protein (Homo sapiens); assay: qHTS assay for inhibitors of recombinant human GCK-GKRP interaction: HTRF assay (AID 743207)
Method in brief: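 HTRF binding of 5 nM GST-GCK and 5 nM FLAG-GKRP with 2 uM S6P in pH 7.1 Hepes buffer (MgCl2, KCl, DTT, Tween 20, BSA). Anti-FLAG XL665 and anti-GST donor added, 60 min at room temperature; 665/615 nm read, normalized to with- and without-GCK controls.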

[4] = qHTS Assay for Identifying Gametocytocidal Compounds (AID 743244); further: potency means the concentration at half of the fitted maximal effect;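 on max response: actives lower the fluorescent signal which means gametocytes are killed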; settings: P. falciparum 3D7 stage III-V gametocytes, alamarBlue, 72 h; max response: stronger effect = lower value
Method in brief: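 A resazurin-based viability read-out was applied to mature P. falciparum gametocytes: 72 h compound treatment, then 24 h dye incubation, with falling fluorescence signalling gametocytocidal effect.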

[5] = qHTS assay for measurement of the activity of small molecule inhibitors on Zika virus induced Caspase-3 activity in human iPSC derived neural progenitor cells (hNPCs) (AID 1224857); further: nearly all actives have a fitted effect of over 65% in size
Method in brief: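 Quantitative HTS format: human iPSC neural progenitors, 1 h compound pretreatment, ZIKV 2 FFU/cell for 6 h at 37 C. Percent inhibition derived from luminescent caspase-3/7 signal between uninfected and infected controls.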

[6] = qHTS assay for measurement of the activity of small molecule inhibitors on Zika virus induced Caspase-3 activity in human astrocytoma cells (AID 1224859)
Method in brief: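 Readout is luminescence from Caspase-Glo 3/7 added after a 6 h ZIKV infection (2 FFU/cell) of compound-pretreated (1 h) SNB-19 cells; data expressed as % inhibition versus uninfected and infected wells.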

[7] = Natriuretic polypeptide receptor (hNpr1) antagonism - Pilot counterscreen GloSensor control cell line (AID 1347045; calls by dose curve; further: potency means the concentration at half of the fitted maximal effect)
Method in brief: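 HEK293 cGMP-sensor cells; 2% GloSensor reagent 2 h RT; LOPAC compounds in 1:5 titrations 30-50 min; 50 uM SNP 20 min; luminescence pre-read and post-read.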

[8] = biological target: Atrial natriuretic peptide receptor 1 (Homo sapiens) (UniProt P16066); assay: Natriuretic polypeptide receptor (hNpr1) antagonism - Pilot screen (AID 1347049; calls by dose curve;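 further: agonist-evoked cGMP luminescence read 20 min after hNppA addition; series mostly up to about 58 µM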)
Method in brief: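 cGMP-sensor HEK293/hNpr1 cells, 1500/well, plated overnight at 37C. 2% GloSensor reagent, 2 h RT. Compound (23 nL pin transfer) 30 min RT, baseline luminescence pre-read. 0.1 nM hNppA, 20 min RT, post-read.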

[9] = qHTS assay for cell viability of HEK293 cells (AID 743288); settings: ATP luminescence (CellTiter-Glo), 18 h; max response: stronger effect = lower value; further: nearly all actives have a fitted effect of over 50% in size; further: potency means the concentration at half of the fitted maximal effect
Method in brief: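 Steps: plate 2,000 parental HEK293 cells per well; incubate ≥5 h, 37 C; add compounds in DMSO; incubate 18 h, 37 C; add CellTiter-Glo; wait 30 min at room temperature; read luminescence.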

[10] = qHTS assay for cell viability of the p53RE-bla HCT-116 cell line (AID 743292); further: nearly all actives have a fitted effect of over 55% in size; further: potency means the concentration at half of the fitted maximal effect
Method in brief: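 Viability of compound-treated p53RE-bla HCT-116 cells is taken from ATP-dependent luciferase luminescence. Treatment lasts 16 h at 37 C after a 5 h settling period; detection follows 30 min at room temperature.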

[11] = biological target: Atrial natriuretic peptide receptor 2 (Homo sapiens) (UniProt P20594); assay: Natriuretic polypeptide receptor (hNpr2) antagonism - Pilot subtype selectivity assay (AID 1347050; calls by dose curve)
Method in brief: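 Luminescence from a genetically encoded cGMP luciferase biosensor in hNpr2-expressing HEK293 cells is read before and 20 min after adding 1 nM hNppC. Test compounds, in interplate 1:5 titrations, are added 30-50 min ahead of the agonist.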

[12] = P-glycoprotein substrates identified in KB-3-1 adenocarcinoma cell line, qHTS therapeutic library screen (AID 1346986); further: nearly all actives have a fitted effect of over 60% in size
Method in brief: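 Viability by CellTiter-Glo after 72 h compound exposure at 37 degree C, 5% CO2. Cytotoxic call: curve class -1.1 to -2.4, maximum response >50%, AC50 < 10 uM, compared across KB-3-1 and P-gp-overexpressing KB-8-5-11.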

[13] = P-glycoprotein substrates identified in KB-8-5-11 adenocarcinoma cell line, qHTS therapeutic library screen (AID 1346987); further: nearly all actives have a fitted effect of over 65% in size
Method in brief: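 In this qHTS, P-gp-rich KB-8-5-11 cells received library compounds across a concentration range. Viability was quantified by luminescence after 72 h at 37 degree C.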

Atrial natriuretic peptide receptor 1 (Homo sapiens), sequence (P16066 whole entry, looked up): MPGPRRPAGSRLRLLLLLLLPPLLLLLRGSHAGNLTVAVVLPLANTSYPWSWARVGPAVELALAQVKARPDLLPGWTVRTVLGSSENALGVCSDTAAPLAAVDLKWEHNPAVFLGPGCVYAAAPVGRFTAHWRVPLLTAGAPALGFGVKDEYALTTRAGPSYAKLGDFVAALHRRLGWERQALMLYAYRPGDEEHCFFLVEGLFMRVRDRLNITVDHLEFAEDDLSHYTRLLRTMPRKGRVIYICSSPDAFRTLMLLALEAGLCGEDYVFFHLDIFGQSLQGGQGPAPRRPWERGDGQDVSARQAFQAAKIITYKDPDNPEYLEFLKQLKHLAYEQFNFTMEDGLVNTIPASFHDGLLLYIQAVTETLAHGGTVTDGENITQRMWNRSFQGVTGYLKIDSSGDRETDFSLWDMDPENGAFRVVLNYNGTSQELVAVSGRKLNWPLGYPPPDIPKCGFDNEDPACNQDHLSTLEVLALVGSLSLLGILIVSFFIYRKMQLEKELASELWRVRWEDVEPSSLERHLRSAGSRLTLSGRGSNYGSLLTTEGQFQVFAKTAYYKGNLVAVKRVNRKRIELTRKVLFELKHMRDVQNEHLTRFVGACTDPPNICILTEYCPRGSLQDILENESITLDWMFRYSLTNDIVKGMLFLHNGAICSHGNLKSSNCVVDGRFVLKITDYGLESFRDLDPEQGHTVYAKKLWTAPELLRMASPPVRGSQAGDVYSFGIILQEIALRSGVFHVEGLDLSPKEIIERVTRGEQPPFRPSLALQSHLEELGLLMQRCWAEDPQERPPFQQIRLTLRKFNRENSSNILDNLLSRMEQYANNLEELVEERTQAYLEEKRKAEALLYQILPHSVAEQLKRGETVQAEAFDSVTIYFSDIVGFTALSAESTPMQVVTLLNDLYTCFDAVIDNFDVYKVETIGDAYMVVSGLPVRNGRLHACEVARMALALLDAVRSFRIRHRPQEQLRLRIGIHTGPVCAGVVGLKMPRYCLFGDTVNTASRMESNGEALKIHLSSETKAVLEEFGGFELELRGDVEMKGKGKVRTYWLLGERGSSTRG
T1 sequence (P35557 whole entry, looked up): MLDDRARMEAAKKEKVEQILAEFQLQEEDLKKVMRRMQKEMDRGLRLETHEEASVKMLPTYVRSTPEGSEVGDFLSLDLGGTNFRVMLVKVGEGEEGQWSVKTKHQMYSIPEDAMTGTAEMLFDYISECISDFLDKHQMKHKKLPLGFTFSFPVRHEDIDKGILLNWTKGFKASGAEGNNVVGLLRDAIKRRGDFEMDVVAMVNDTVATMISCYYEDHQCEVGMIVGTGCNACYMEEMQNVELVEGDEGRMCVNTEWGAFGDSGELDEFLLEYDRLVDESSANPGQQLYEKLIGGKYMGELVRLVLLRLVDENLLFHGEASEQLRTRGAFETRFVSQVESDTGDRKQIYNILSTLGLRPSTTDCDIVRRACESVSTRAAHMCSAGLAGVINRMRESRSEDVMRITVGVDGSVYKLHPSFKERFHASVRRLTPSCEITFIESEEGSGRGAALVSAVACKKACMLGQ
T1 sequence (Q14397 whole entry, looked up): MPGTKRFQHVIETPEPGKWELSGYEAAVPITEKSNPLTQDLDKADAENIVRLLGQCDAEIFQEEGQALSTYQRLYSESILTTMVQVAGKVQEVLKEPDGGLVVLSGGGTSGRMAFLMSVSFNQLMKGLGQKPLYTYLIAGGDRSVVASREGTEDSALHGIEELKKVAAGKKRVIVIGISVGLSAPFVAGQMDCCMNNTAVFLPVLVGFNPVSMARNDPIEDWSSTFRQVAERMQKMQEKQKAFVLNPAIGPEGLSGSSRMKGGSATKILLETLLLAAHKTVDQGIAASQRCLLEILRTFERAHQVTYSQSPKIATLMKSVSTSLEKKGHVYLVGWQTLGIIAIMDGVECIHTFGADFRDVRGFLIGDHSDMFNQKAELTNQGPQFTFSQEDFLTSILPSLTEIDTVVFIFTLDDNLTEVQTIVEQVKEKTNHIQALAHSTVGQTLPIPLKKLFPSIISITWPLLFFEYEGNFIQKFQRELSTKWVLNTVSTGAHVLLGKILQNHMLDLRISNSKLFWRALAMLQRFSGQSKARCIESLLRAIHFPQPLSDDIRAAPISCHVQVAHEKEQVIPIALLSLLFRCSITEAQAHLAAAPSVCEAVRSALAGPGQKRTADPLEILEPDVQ
Atrial natriuretic peptide receptor 2 (Homo sapiens), sequence (P20594 whole entry, looked up): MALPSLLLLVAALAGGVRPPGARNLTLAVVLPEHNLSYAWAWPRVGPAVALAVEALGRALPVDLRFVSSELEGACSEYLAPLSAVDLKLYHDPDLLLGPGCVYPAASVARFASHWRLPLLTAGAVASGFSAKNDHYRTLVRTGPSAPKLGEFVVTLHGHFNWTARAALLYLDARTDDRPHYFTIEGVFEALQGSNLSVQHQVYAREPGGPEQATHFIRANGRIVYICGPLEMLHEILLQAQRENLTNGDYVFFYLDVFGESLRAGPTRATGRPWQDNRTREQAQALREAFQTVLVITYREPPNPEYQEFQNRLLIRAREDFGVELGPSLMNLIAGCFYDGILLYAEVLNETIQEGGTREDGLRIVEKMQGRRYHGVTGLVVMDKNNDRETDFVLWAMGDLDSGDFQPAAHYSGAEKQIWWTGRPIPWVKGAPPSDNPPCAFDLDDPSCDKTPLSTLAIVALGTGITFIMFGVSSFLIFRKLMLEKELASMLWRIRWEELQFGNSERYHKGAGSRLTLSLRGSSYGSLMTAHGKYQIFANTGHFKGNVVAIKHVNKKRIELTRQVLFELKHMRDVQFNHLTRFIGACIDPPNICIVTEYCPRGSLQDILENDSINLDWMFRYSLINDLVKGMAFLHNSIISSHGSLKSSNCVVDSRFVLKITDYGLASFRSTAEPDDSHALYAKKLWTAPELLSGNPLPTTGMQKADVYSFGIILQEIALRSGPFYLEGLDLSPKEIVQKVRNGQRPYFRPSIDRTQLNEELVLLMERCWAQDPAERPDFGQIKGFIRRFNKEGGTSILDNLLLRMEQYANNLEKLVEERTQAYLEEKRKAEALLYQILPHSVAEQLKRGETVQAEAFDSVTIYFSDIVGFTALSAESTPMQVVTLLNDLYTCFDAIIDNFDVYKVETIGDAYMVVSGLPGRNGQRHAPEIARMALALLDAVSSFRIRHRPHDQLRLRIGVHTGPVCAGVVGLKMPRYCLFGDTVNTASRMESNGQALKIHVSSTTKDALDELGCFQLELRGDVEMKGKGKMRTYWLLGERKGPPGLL

Row | Compound | Potency [1] | Potency [2] | Potency [3] | max response [4] [%] | Potency [5] | Potency [6] | Potency [7] | Potency [8] | max response [9] [%] | Potency [10] | Potency [11] | Potency [4] | Potency [9] | Potency [12] | Potency [13]
1 | COc1ccc2c(c1)c(CC(=O)O)c(C)n2C(=O)c1ccccc1 | inactive | inactive | inactive | 11.3 | inactive | inactive | inactive | inactive |  |  |  |  |  |  | 
2 | N[C@@H](Cc1ccc(F)cc1)C(=O)O | inactive | inactive | inactive | 19.5 | inactive | inactive | inactive | inactive |  |  |  |  |  |  | 
3 | NC(N)=[N+]1CCc2ccccc2C1 | inactive | inactive | inactive | -3.89 | inactive | inactive | inactive | inactive |  |  |  |  |  |  | 
4 | NC1(C(=O)O)CCc2cc(C(=O)O)ccc21 (stereo unspecified) |  | inactive | inactive | 9.78 | inactive | inactive | inactive | inactive |  |  |  |  |  |  | 
5 | CCCc1c(OCCCOc2ccc(OCC(=O)O)cc2)ccc(C(C)=O)c1O | inactive | inactive | inactive | 1.52 | inactive | inactive | inactive | inactive | -9.62 | inactive |  |  |  |  | 
6 | O=C(O)[C@H]1NCCC[C@H]1C(=O)O |  | inactive | inactive | 8.68 | inactive | inactive | inactive | inactive |  |  |  |  |  |  | 
7 | CC[C@H](NC(=O)c1c(C)c(-c2ccccc2)nc2ccccc12)c1ccccc1 | inactive | inactive | inactive | 5.87 | inactive | inactive | inactive |  |  |  | inactive |  |  |  | 
8 | O=c1[nH]c2cc(Cl)ccc2c(O)c1-c1ccc(Oc2ccccc2)cc1 | inactive | inactive | inactive | 17.9 | inactive | inactive | inactive | inactive |  |  |  |  |  |  | 
9 | CC[C@@H]1Cc2cc(O)ccc2C2=C1c1ccc(O)cc1C[C@H]2CC | inactive | inactive | inactive |  | inactive | inactive | 20.7 µM (active) |  |  | 70.8 µM (active) |  | 3.55 µM (active) | 50.1 µM (active) |  | 
10 | CN1CCc2cc(Cl)c(O)cc2[C@@H](c2ccccc2)C1 | inactive | inactive | inactive | 34.1 | inactive | inactive | inactive |  |  |  |  |  |  |  | 
11 | N#Cc1cc([N+](=O)[O-])c2sc(C(N)=O)[n+]([O-])c2c1 | inactive | inactive | inactive |  |  | inactive | 14.7 µM (active) |  |  |  | inactive |  |  | inactive | inactive
12 | O=C(O)Cc1c[nH]c2ccc(O)cc12 | inactive | inactive | inactive | -2.34 | inactive | inactive | inactive |  |  |  | inactive |  |  |  | 
13 | COc1ccc(C(=O)NCc2cccnc2)cc1C(=O)NCc1cccnc1 | inactive | inactive | inactive | 22.9 | inactive | inactive | inactive |  |  |  |  |  |  |  | 
14 | CCCCCCCCCCCCCCSCC(=O)O | inactive | inactive | inactive | 30.8 | inactive | inactive | inactive |  | -15 | inactive | inactive |  |  |  | 
15 | Cc1ccc2c(c1)C(N1CCN(C)CC1)=Nc1cccnc1N2 | inactive |  | inactive | 23 | inactive | inactive | inactive |  |  |  |  |  |  |  | 
16 | CCCC(=O)NCCc1c2n(c3ccc(OC)cc13)CCCc1ccccc1-2 | inactive | inactive | inactive | 19.4 | inactive | inactive | inactive |  |  |  | inactive |  |  |  | 
17 | CCCCCCC(=O)OC1CC(C)(C)NC(C)(C)C1 |  | inactive | inactive | -4.67 | inactive | inactive | inactive |  |  |  | inactive |  |  |  | 
18 | N#C/C(=C\c1ccc(O)c(O)c1)C(=O)NCCc1ccccc1 | inactive | inactive | inactive | 5.86 | inactive | inactive | inactive |  |  |  | inactive |  |  |  | 
19 | CN[C@H](CC(=O)O)C(=O)O | inactive |  | inactive | 19.8 | inactive | inactive | inactive |  |  |  |  |  |  |  | 
20 | Cc1nc2c(OCc3ccccc3)cccn2c1CC#N | inactive | inactive | inactive | 18.4 | inactive | inactive | inactive |  |  |  | inactive |  |  |  | 
